Molecules are shown by their SMILES. The campaign covered roughly 420,000 compounds. About 64,000 (15%) were called active. About 27% were inconclusive and are not listed. Calls come from the whole dose curve; as a rule, active = well fitted inhibition curve with a large enough effect; inconclusive = small, poorly fitted or top-dose-only effect; inactive = flat fitted curve, though single readings scatter. A selection follows. Entries that show only a call come without a potency.
Potency is the fitted concentration of half-maximal effect.

This assay is described as follows: qHTS for Inhibitors of human tyrosyl-DNA phosphodiesterase 1 (TDP1): qHTS in cells in absence of CPT. Note: nearly all actives have a fitted effect of over 55% in size. The note with it: DT40 Tdp1-/- hTDP1 cells, no CPT, ATP luminescence, 48 h; activity change, negative = growth inhibition: at 46.2 µM (top of the series). The gist of the method:
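Chicken DT40 Tdp1-/- cells stably complemented with human TDP1 were seeded at 400 cells/well with DMSO in place of 20 nM camptothecin. After compound pinning, cells grew at least 48 hr at 37 °C; viability read by CellTiter-Glo luminescence.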
A general note: qHTS replaces the single test concentration by a dilution series.
With `Fc1ccc(CNCc2ccc(Br)cc2)cc1`, the Potency result is “inactive”.
Take `COc1cccc(CC2(CO)CCCN(Cc3nc(-c4cccs4)oc3C)C2)c1` (stereo unspecified): the Potency is 20.6 µM (active).
Consider `O=C(Cn1cc2c(n1)CCCCC2)NCCN1CCOCC1`, for which the Potency result is “inactive”.
As for `CCCCc1ccc(S(N)(=O)=O)cc1`, the entry is “inactive”; as for `Cc1ccc(N(Cc2ccc(C(=O)Nc3ccccc3C(=O)NCc3ccco3)cc2)S(C)(=O)=O)cc1C`, 18.4 µM (active).
Under `COC(=O)c1ccc(S(=O)(=O)N2CCc3ccccc3C2)cc1` stands “inactive”; under `CC(=O)N1CCC(C(=O)OCc2ccc(Cl)cc2)(c2ccccc2)CC1`, 11.6 µM (active); under `Cc1ccc(Cn2nnc3c(=O)n(CC(=O)N4CCCCC4)cnc32)cc1`, “inactive”.
Under `CCSc1ncc(Cl)c(C(=O)Nc2c(C(=O)c3ccccc3)oc3ccccc23)n1` stands “inactive”.
Regarding `NC(=O)C1CCN(C(=O)/C(=C/c2ccco2)NC(=O)c2ccccc2)CC1`, the Potency entry is “inactive”.
As for `c1ccc(-c2csc(N3CCc4ccccc4C3)n2)cc1`, the entry is “inactive”; as for `O=C(COC(=O)CNC(=O)C1CCCCC1)Nc1cccc(F)c1`, “inactive”; as for `O=C(Cn1cnc2ccccc2c1=O)NCC1COc2ccccc2O1` (stereo unspecified), “inactive”.
Under `O=C(Nc1cccc(S(=O)(=O)NC2=NCCC2)c1)c1ccc(F)cc1F` stands “inactive”; under `Fc1c(F)c(C(F)(F)F)c(F)c(F)c1N1CCN(c2ccc3nnc(C(F)(F)F)n3n2)CC1`, 23.1 µM (active); under `COc1ccccc1N1CCN(C(=O)c2ccc(S(=O)(=O)N3CCCCC3)cc2)CC1`, 25.9 µM (active).
With `CC(C)(C)c1ccccc1NC(=O)CN1C(=O)NC2(CCCC2)C1=O`, the Potency result is “inactive”.
Under `Cc1ccc(S(=O)(=O)NCC(=O)OCC(=O)N2CCc3ccccc32)cc1` stands “inactive”.
As for `CC1(C)OC[C@@H](COC(=O)CCc2ccc(OC[C@@H](O)CNCCNC(=O)N3CCOCC3)cc2)O1`, the entry is “inactive”; as for `CCOc1ccc(CN(Cc2ccco2)S(=O)(=O)c2ccc(-n3cnnn3)c(OC)c2)cc1`, 16.4 µM (active); as for `COc1cc(NC(=O)C2CC(c3ccccc3O)=NO2)c(OC)cc1Cl` (stereo unspecified), “inactive”.
Under `O=C(NCc1csc(-c2cccs2)n1)C1CC1` stands “inactive”; under `Cc1sc2ncnc(N3CCC(C(=O)NNC(=O)c4ccc(F)cc4)CC3)c2c1C`, 16.4 µM (active); under `COC(=O)c1ccc(C)c(NC(=O)Cn2c(C)csc2=O)c1`, “inactive”.
As for `CCCCNC(=O)CSc1nc2cc3c(cc2c(=O)n1CCCCCC(=O)NCc1ccc2c(c1)OCO2)OCO3`, the Potency result is “inactive”.
As for `Cc1ccc(-c2nnc3c4ccccc4c(C)nn23)cc1NC(=O)c1cccc(Br)c1`, the entry is “inactive”; as for `NS(=O)(=O)c1ccc(CCNC(=O)COC(=O)COc2cccc(C(F)(F)F)c2)cc1`, “inactive”; as for `COc1cccc(-n2c(=S)sc3c(=O)n(-c4ccccc4C)c(SCC(=O)O)nc32)c1`, “inactive”.
As for `CC(=O)Nc1ccc(OCCC[n+]2cccc(C(=O)[O-])c2)cc1`, the entry is “inactive”; as for `CSCCC(NC(=O)COc1ccccc1)C(=O)N(C)CC(=O)Nc1ccc(C)cc1` (stereo unspecified), “inactive”.
Under `CCCCS(=O)c1snnc1C` (stereo unspecified) stands “inactive”.
Take `NS(=O)(=O)c1ccc(CCNC(=O)NC2CCCCC2)cc1`: the Potency entry is “inactive”.
Under `O=C1Nc2ccc(Br)cc2/C1=N/N=C/C1=C(N2CCOCC2)C(=C\c2ccccc2)/CC1` stands 23.1 µM (active); under `COCCNc1nc2nonc2nc1N(C)Cc1ccc(C)cc1`, “inactive”.
For `Cc1ccc(CN(C(=O)COc2ccc(Cl)cc2C)C2CCS(=O)(=O)C2)o1` (stereo unspecified), the Potency is 23.1 µM (active).
Under `COc1ccc(CN2CC[C@H]3C=CC[C@@H](C(=O)N4CCOCC4)[C@H]3C2=O)cc1OC` stands “inactive”; under `COc1cc(C2CC(=O)c3cnc(NC(C)=O)nc3C2)cc(OC)c1OC` (stereo unspecified), “inactive”; under `COc1ccc(CC(=O)NC2CCSc3ccccc32)cc1OC` (stereo unspecified), “inactive”.
On to `CCN(CC)CCCN=C(N)N`, for which the Potency result was “inactive”.
Under `Cc1cc(S(=O)(=O)N2CCOCC2)ccc1OCC(=O)Nc1cccc(C(F)(F)F)c1` stands “inactive”.
As for `O=C(Nc1cccc(NC(=O)c2ccco2)c1)c1cnccn1`, the entry is “inactive”; as for `CN1CCC(=O)N([C@H](CO)Cc2ccccc2)CC1`, “inactive”; as for `CSCCC(NC(=O)COc1ccccc1)C(=O)OCCOc1ccc(Br)cc1` (stereo unspecified), “inactive”.
Under `Cc1ccc(S(=O)(=O)N2CCCC2CO)cc1` (stereo unspecified) stands “inactive”; under `O=C(NCCCn1ccnc1)C(=O)c1cn(CC(=O)N2CCCCCC2)c2ccccc12`, “inactive”; under `S=C(NCc1ccco1)Nc1ccc2c(c1)OCCO2`, “inactive”.
Take `CCCCCCCC1(C)NC(=O)N(CC(=O)Nc2cc(C)on2)C1=O` (stereo unspecified): the Potency entry is “inactive”.
Under `O=S(=O)(c1cccc(-c2nnc(SC(F)F)n2-c2ccccc2)c1)N1CCCCC1` stands 16.4 µM (active); under `O=C1NS(=O)(=O)c2ccccc21`, “inactive”; under `CCOC(=O)c1c(-n2cnnn2)sc(C)c1C`, “inactive”.
Under `CC1=C(C(=O)Nc2ccccc2)C(c2cccs2)C(C#N)=C(SCC#N)N1` (stereo unspecified) stands 7.31 µM (active); under `Cc1noc(C)c1-c1cc(NCc2cccnc2)ncn1`, “inactive”.
Under `O=C(NC1CCCC1)C(c1c(F)cccc1Cl)N(C(=O)c1csnn1)C1CC1` (stereo unspecified) stands “inactive”; under `O=C(Nc1ccc2nc(SCC(=O)N3CCCc4ccccc43)sc2c1)c1ccc(Cl)cc1`, 5.8 µM (active).
As for `CCOC(=O)c1ccccc1OC(=O)Oc1ccccc1C(=O)OCC`, the Potency result is “inactive”.
As for `Cc1ccccc1N1CCN(CCCOc2ccc3c(C)cc(=O)oc3c2)CC1`, the figure is 16.4 µM (active).
Under `OCCCNC(c1ccccc1)c1ccc(O)cc1` (stereo unspecified) stands “inactive”; under `N#CCc1c(C#N)c(N)nc(N2CCCC2)c1C#N`, “inactive”; under `O=C(Cc1ncc(C(F)(F)F)cc1Cl)Nc1cccc(Br)c1`, “inactive”.
Take `CCn1c(SCC(=O)Nc2nccs2)nnc1-c1ccco1`: the Potency result was “inactive”.
Under `CCN1CCCC1CNC(=O)Cn1cnc2ccc(S(=O)(=O)N3CCC(C)CC3)cc2c1=O` (stereo unspecified) stands “inactive”; under `COCc1c(C(=O)N/N=C\c2cccnc2)nnn1-c1nonc1N`, “inactive”; under `Clc1ccccc1-c1cc(COc2ccc3ccccc3c2)no1`, “inactive”.
Under `COc1cc(NC(=O)CSc2nc3nc(C)c(Cc4ccc(C)cc4)c(C)n3n2)cc(OC)c1OC` stands 10.3 µM (active); under `CS(=O)(=O)N1CCCC(C(=O)Nc2ccccc2C(F)(F)F)C1` (stereo unspecified), “inactive”; under `Cc1ccc(NC(=O)COC(=O)C2C3CC4OC(=O)C2C4C3)cc1Cl` (stereo unspecified), “inactive”.
As for `COc1ccc(CCNC(=O)COC(=O)c2cc(=O)c3ccccc3o2)cc1`, the entry is “inactive”; as for `COc1ccc(NC(=O)COC(=O)c2ccc(NS(=O)(=O)/C=C/c3ccccc3)cc2)cc1`, “inactive”; as for `Cc1cccn2c(=O)c3cc(C(=O)NC4CCCCC4)sc3nc12`, “inactive”.
Take `CSc1cc(C)[nH]c(=O)n1`: the Potency result is “inactive”.
As for `CC1(C)CC(CC(=O)O)C(=O)O1` (stereo unspecified), the entry is “inactive”; as for `CCS(=O)(=O)N(C)[C@@H]1c2cc(C#N)ccc2OC(C)(C)[C@H]1O`, “inactive”; as for `COc1ccc(CCNC(=O)Cn2c(=O)n(CC3CCCO3)c(=O)c3ccccc32)cc1OC` (stereo unspecified), “inactive”.
As for `CCC(C(=O)NC1CCCC1)N(C(=O)Cn1nnc(-c2ccc(C)o2)n1)c1ccc(OC)c(OC)c1` (stereo unspecified), the entry is “inactive”; as for `O=C(O)c1ccc(Nc2nc(-c3ccccc3)c3cc(Br)ccc3n2)cc1`, “inactive”.
On to `c1ccc2c(c1)CCc1snnc1-2`, for which the Potency entry is “inactive”.
Under `CCCN1Cc2cccc(C(=O)NCc3ccccc3)c2C1=O` stands “inactive”; under `COC(=O)[C@H](C)NC(=O)Nc1ccc(OC(F)(F)F)cc1`, “inactive”; under `COCC(C)n1c(SCc2ccc(C(=O)OC)o2)nc2ccccc2c1=O` (stereo unspecified), 8.2 µM (active).
Under `Cc1cc(C)n(-c2c(F)c(F)c(COC(=O)c3ccccc3)c(F)c2F)n1` stands “inactive”; under `CC(C)NC(=O)N1CC[C@@]2(CCCN(C(=O)c3cccc(F)c3)C2)C1`, “inactive”; under `C/C(=N\Nc1ccc(S(N)(=O)=O)cc1[N+](=O)[O-])c1cccs1`, “inactive”.
Turning to `C=CCNC(=O)C12CC3CC(C1)CC(C(=O)NCC=C)(C3)C2`, the Potency entry was “inactive”.
Under `CC(=NCc1ccco1)C1=C(O)c2ccccc2C1=O` stands “inactive”.
Under `O=C(Nc1nnc(-c2ccc(Cl)cc2)o1)c1ccccc1Br` stands 18.4 µM (active); under `Nc1nc(Br)c2ccccc2c1-c1ccc(F)cc1`, “inactive”; under `CCCCn1c(=O)c(C(C)=O)c(O)c2ccccc21`, “inactive”.
Under `O=C(NCc1ccccn1)Nc1ccc(F)cc1` stands “inactive”.
For `Cc1cc(C)cc(NC(=O)C(c2ccccc2)N2CCN(CC(=O)N3CCCC3)CC2)c1` (stereo unspecified), the Potency entry was “inactive”.
Under `N#CCCN(C(=O)COC(=O)c1ccc(S(=O)(=O)N2CCCCCC2)cc1)c1ccccc1` stands “inactive”; under `CCOc1ccccc1/C=N/NC(=O)CNC(=O)COc1ccccc1`, “inactive”; under `O=C(Nn1cc(C(=O)N2CCN(c3ccccc3F)CC2)c2ccccc2c1=O)c1cnccn1`, 13 µM (active).
As for `COc1cc(/C(=C/c2ccccc2)c2ccccc2)c2c(c1)oc1ccccc12`, the entry is “inactive”; as for `COc1ccc(S(=O)(=O)N2CCC(C(=O)NCCC(=O)Nc3ccccc3OC)CC2)cc1`, “inactive”.
Under `NNC(=O)COc1ccc(C2SCCS2)cc1` stands “inactive”; under `Cc1cccc(Cn2c(=O)n(CCC(=O)NCCc3ccc(Cl)cc3)c(=O)c3sccc32)c1`, “inactive”; under `CC(C)(C)c1cc(C(=O)N/N=C/c2ccc([N+](=O)[O-])s2)n[nH]1`, 11.6 µM (active).
Take `CC(=O)Nc1ccccc1-c1nc(CNC(=O)c2ccc(Cl)cc2)c(C)o1`: the Potency result was “inactive”.
Under `O=C(NCCCn1ccnc1)c1cc(-c2ccccc2)on1` stands 7.31 µM (active); under `Cc1cccc(NC(=S)NC(=O)c2ccc(Br)o2)c1`, “inactive”; under `CCCCN(C(=O)c1nn(C)c(=O)c2ccccc12)c1c(N)n(CCC)c(=O)[nH]c1=O`, “inactive”.
Under `CC(NC(=O)COC(=O)Cn1cc(C(F)(F)F)ccc1=O)c1ccccc1` (stereo unspecified) stands “inactive”; under `CC(C)C[C@H]1CNC(=S)N1C[C@H]1CCCN1C[C@H](Cc1ccc(O)cc1)N1C[C@H](Cc2ccc(O)cc2)N(CC2CCCCC2)C1=S`, 25.9 µM (active).
Under `CCOC(=O)C1CCN(C(=O)C2CCN(S(=O)(=O)c3c(C)noc3C)CC2)CC1` stands “inactive”.
For the compound `OC(COc1ccc2ccccc2c1)CN1CCOCC1` (stereo unspecified), the Potency entry is “inactive”.
As for `COc1ccc(Cl)cc1NC(=O)CNc1ccccc1F`, the entry is “inactive”.

(Values after PubChem BioAssay AID686978 (National Center for Advancing Translational Sciences (NCATS), 2013).)
